Screens: PubChem, National Center for Advancing Translational Sciences (NCATS)
RORgamma inh = inhibitors of mouse ROR gamma transcriptional activity; AID 2551; Potency, µM (series often up to 53.6 µM), for inactives: at the highest dose activity change, negative = inhibition, actives largely listed as inhibitors; Drosophila S2 Gal4-RORgamma UAS-luciferase reporter, 20 h; P51450; 310,000 tested, 5.4% active; note: % is set by controls: 0 for no effect and ±100 for the full control effect; nearly all actives have a fitted effect of over 60% in size
Target sequence (P51450 whole entry, looked up, the tested form may be a part): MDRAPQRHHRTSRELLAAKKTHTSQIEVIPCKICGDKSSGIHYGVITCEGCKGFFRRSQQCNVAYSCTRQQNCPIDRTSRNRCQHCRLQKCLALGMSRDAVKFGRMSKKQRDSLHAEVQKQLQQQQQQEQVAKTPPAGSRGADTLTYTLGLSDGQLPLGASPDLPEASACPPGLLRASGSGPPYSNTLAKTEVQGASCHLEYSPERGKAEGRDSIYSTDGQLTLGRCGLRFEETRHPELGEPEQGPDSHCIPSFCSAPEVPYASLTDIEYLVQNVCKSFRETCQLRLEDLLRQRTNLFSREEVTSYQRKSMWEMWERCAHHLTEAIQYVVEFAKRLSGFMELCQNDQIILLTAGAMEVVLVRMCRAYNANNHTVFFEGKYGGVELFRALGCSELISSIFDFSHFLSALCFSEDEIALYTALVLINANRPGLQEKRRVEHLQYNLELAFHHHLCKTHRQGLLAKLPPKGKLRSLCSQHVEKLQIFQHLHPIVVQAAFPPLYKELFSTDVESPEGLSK
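Schneider cells (Drosophila), stable Gal4 DBD–ROR gamma + UAS-luc; 1 hr cmpd preincubation; Cu2+ induction 700 uM final; 20 hr ambient; luminescence.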
ATXN2 expr inh = ATXN2 expression inhibition. HEK-293 ATXN2-luciferase reporter, luminescence, 24 h. Potency, µM (titrated, usually from 57 µM), inactives show top-dose activity change, negative = inhibition, actives largely listed as inhibitors. 360,000 tested, 0.72% active; note: % is set by controls: 0 for no effect and ±100 for the full control effect; nearly all actives have a fitted effect of over 55% in size
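qHTS (up to 57 uM final) was run with 24 h compound exposure of reporter cells at 37 °C. Each well was multiplexed: SteadyGlo luminescence measured ATXN2-luciferase expression after a fluorogenic Gly-Phe-AFC viability readout (25 uM final).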
TGFb inhibitor = inhibitors of TGF-b signaling. HepG2 CAGA-GFP TGF-b/SMAD3 reporter, GFP fluorescence, 18 h; TGF-beta stimulated, 500 pg/mL final. AID 588855. Potency, µM (highest dose often 46.1 µM), for the others: at the top dose activity, negative = inhibition, hits mostly inhibitors. 410,000 tested, 1.2% active; note: % is set by controls: 0 for no effect and ±100 for the full control effect; nearly all actives have a fitted effect of over 65% in size
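Using HEPG2 CAGA-GFP reporter cells at 1000 cells/well, we pinned test compounds, stimulated with recombinant TGF-beta (500 pg/mL final) and measured total well GFP after 18 h.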
S2 tox = reduces viability in counter-screen for ATXN expression inhibitors; S2 cells (HEK-293 line with an ATXN2-luciferase reporter) viability, CellTiter-Fluor protease fluorescence, 24 h; AID 651635; Potency, µM (doses to about 56.7 µM), actives largely listed as cytotoxic; 400,000 tested, 0.49% active; note: nearly all actives have a fitted effect of over 40% in size
HepG2 tox = HepG2 cytotoxicity, counter-screen for TGF-b inhibitors; HepG2 CAGA-GFP viability, ATP luminescence, 18 h; Potency, µM (series often up to 46.1 µM), for the others: at the highest dose activity change, negative = cytotoxicity, most hits filed as cytotoxic; 410,000 tested, 0.76% active; AID 588856
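HepG2 CAGA-GFP cells (1000/well, DMEM with 1% FBS) received compound, then TGF-beta at 500 pg/mL final, and were incubated 18 hours at 37 degrees C. Viability was read by CellTiter-Glo luminescence. Media-only wells were set as complete cell-killing and DMSO as no toxicity.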
VP16 counter = Gal4-VP16 reporter inhibition counter-screen | 310,000 tested, 3.5% active | Potency, µM (titrated, usually from 53.6 µM), inactives show top-dose activity, negative = inhibition, most hits filed as inhibitors | Drosophila S2 Gal4-VP16 UAS-luciferase, luminescence, 20 h;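 note: Gal4-VP16 expression switched on by copper sulfate through the metallothionein promoter; % is set by controls: 0 for no effect and ±100 for the full control effect; nearly all actives have a fitted effect of over 50% in size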
The depositor's hits bear a star; i = inactive; u = inconclusive; x = no result given; ! = not confirmed by another sample; [ ] = another dose, or the depositor's remark. A selection: hits, their analogues and other compounds. The true share with any hit is near 6.3%. Calls come from the whole dose curve; as a rule, active = well fitted curve in the direction sought with a large enough effect; inconclusive = small, poorly fitted or top-dose-only effect, or another doubt; inactive = no such curve, though single readings can be large; an effect the other way counts as inactive or inconclusive. Potency is the fitted concentration of half-maximal effect.

SMILES	RORgamma inh	ATXN2 expr inh	TGFb inhibitor	S2 tox	HepG2 tox	VP16 counter
CCCCn1c(=O)c(C(=O)Nc2ccccc2N)c(O)c2ccccc21	5.6µM*	x	-16%	u	1%	7.1µM*
CN(C)CCc1c[nH]c2ccccc12	x	27%[222 µM]	x	i	x	x
CCC(C)n1c(O)c(C=NCCc2ccccc2)c(=O)[nH]c1=S (stereo not drawn)	10µM*	-19%	-5%	i	-29%	u
CC12CCC3C(CCC4(O)CC(O)CCC34C=O)C1(O)CCC2C1=CC(=O)OC1 (stereo not drawn)	x	1.8µM*	u	u	-39%	x
C[C@]12CCC3C(CCC4=CC(O)CC[C@@]43/C=N/O)C1(O)CCC2C1=CC(=O)OC1 (stereo partly drawn)	-1%	u	7.9µM*	i	-53%	-19%
N#CC(C#N)=Cc1ccc(O)c(O)c1	16µM*	-3%	17%	i	-2%	14µM*!
O=C1NC2C(=CC(O)C(O)C2O)c2cc3c(cc21)OCO3 (stereo not drawn)	x	0.95µM*	u	u	-4%	x
CCC(C)n1c(O)c(/C=N/Nc2ccccc2)c(=O)[nH]c1=S (stereo not drawn)	14µM*	-11%	0%	u	-34%	6.3µM*
OC[C@H]1O[C@@H](n2cnc3cc(Cl)c(Cl)cc32)[C@H](O)[C@H]1O	u	x	x	x	x	7.9µM*
COc1ccc(-n2nnnc2C(c2cccs2)N2CCC(n3c(=O)[nH]c4ccccc43)CC2)cc1 (stereo not drawn)	x	u	u	u	-3%	x
CCC1(c2cnc[nH]2)Cc2ccccc2C1	x	1%	x	i	x	x
Cc1nc2ccccc2c(=O)n1-c1cc([N+](=O)[O-])cc([N+](=O)[O-])c1	1.1µM*	0%	-20%	i	-28%	-24%
CCSC(=O)Cl	-7%	x	x	x	x	7%
CCOC(=O)N1CCN(C(=O)c2ccc3c(=O)n(CCC4=CCCCC4)c(=S)[nH]c3c2)CC1	-26%	-12%	-13%	i	-9%	14µM*
COc1ccc(N2CCN(CCc3ccncc3)CC2)cc1	-20%	-10%	29%	u	7%	5%
O=C(/C=C\c1ccc(Cl)cc1)N[C@@]12CCC(=O)[C@@H]3Oc4c(O)ccc5c4[C@@]31CCN(CC1CC1)[C@@H]2C5	-6%	x	x	x	x	-26%
Cc1ccc2c(c1)c(C1=c3ccccc3=NC1=O)c(O)n2C	7.1µM*	x	-18%	u	-16%	3.5µM*
COP(=S)(OC)Oc1ccc([N+](=O)[O-])cc1	11µM*!	x	x	x	x	10µM*!
C[C@@H](CO)NC(=O)[C@@H]1C=C2c3cccc4[nH]cc(c34)C[C@H]2N(C)C1	-20%	x	x	x	x	5%
O=C1NC[C@H](CCCCN2C[C@@H](Cc3ccccc3)N(CCC3CCCCC3)C(=O)C2=O)N(CCC2CCCCC2)C1=O	x	14%	x	i	x	x
CN1CCCC(C(O)(c2ccccc2)c2ccccc2)C1 (stereo not drawn)	-4%	x	-3%	i	4%	1%
c1ccoc1	15%	x	x	x	x	3%
COC(=O)[C@@]1(O)C[C@@H]2O[C@@]1(C)n1c3ccccc3c3c4c(c5c6ccccc6n2c5c31)C(=O)NC4	-17%	x	x	x	x	u
CC(=O)N1CC[N+](C)(C)CC1	2%	x	x	x	x	-7%
CN1C2CCC(C)(C)C1CC(OC(=O)C(O)(c1cccs1)c1cccs1)C2 (stereo not drawn)	x	1%	x	i	x	x
SMILES	RORgamma inh	ATXN2 expr inh	TGFb inhibitor	S2 tox	HepG2 tox	VP16 counter
Cc1nnc2n1-c1ccc(Cl)cc1C(c1ccccc1)=NC2	2.5µM*	x	x	x	x	25%
CN1[C@@H]2CC[C@H]1CC(OC1c3ccccc3CCc3ccccc31)C2 (stereo partly drawn)	14%[16.9 µM]	-5%	52%	i	-32%	8%[17 µM]
COC1CCC(OC2CC(C3(C)CCC4(CC(O)C(C)C(C(C)/C=C(\C)C(=O)C(C)CC(C)C(=O)O)O4)O3)OC3(OC(C4OC(O)(CO)C(C)CC4C)CC3C)C2C)OC1C (stereo not drawn)	x	u	u	x	-5%	x
COP(=S)(OC)Oc1ccc(S(N)(=O)=O)cc1	x	16%	x	i	x	x
CCCCOc1ccc(C(=O)NCCc2csc(-c3ccc(OC)cc3)n2)cc1	x	x	u	x	-21%	x
COc1ccccc1C1=NCc2nnc(C)n2-c2ccc(Cl)cc21	-31%	4%	-3%	i	-3%	-3%
O=c1c2ccccc2nc(/C=C\c2cccc(Br)c2)n1-c1ccc(O)cc1	x	x	13µM*	x	-105%	x
CC(N[C@H]1C[C@H]1c1ccccc1)c1ccc2c(c1)OCCO2 (stereo partly drawn)	x	9%	x	x	x	x
CC(C)(C)CC(C)(C)c1ccc(O)cc1	-27%	u	x	35µM*!	x	u
C/C=C/C=O	5%	x	x	x	x	5%
C[C@@]12OC(=O)[C@]1([C@@H](O)[C@@H]1C=CCCC1)NC(=O)[C@H]2CCCl	x	0.019µM*	x	x	x	x
C[C@]12CC[C@H]3[C@@H](CC[C@]4(O)C[C@@H](O)CC[C@]34C=O)[C@@]1(O)CC[C@@H]2C1=CC(=O)OC1	x	0.32µM*	7.1µM*	u	-65%	x
COc1ccc(-n2nnnc2C(c2ccnc3ccccc23)N2CCC(n3c(=O)[nH]c4ccccc43)CC2)cc1 (stereo not drawn)	x	u	-35%	u	0%	x
C=C(CC1(C(C)NP(=O)(c2ccccc2)c2ccccc2)CC1)c1ccccc1 (stereo not drawn)	1%	x	x	x	x	-13%
COC1=CC23CCCN2CCc2cc4c(cc2C3C1O)OCO4 (stereo not drawn)	-12%	x	x	x	x	-3%
Clc1cccc(C(Cl)(Cl)Cl)n1	28%	x	x	x	x	-14%
C=CCCC[C@@H]1OC(=O)CNC(=O)C([C@@H](C)CC)NC(=O)[C@@H]2CCCN2C(=O)C([C@@H](C)CC)OC(=O)[C@H](Cc2ccccc2)N(C)C(=O)[C@H](C(C)C)NC(=O)C1(C)C (stereo partly drawn)	x	32µM*	10µM*	u	-31%	x
C[C@@H]1O[C@@H](O[C@H]2C[C@@H](O)[C@]3(CO)[C@@H]4C(CC[C@]3(O)C2)[C@@]2(O)CC[C@H](C3=CC(=O)OC3)[C@@]2(C)C[C@H]4O)[C@H](O)[C@H](O)[C@H]1O (stereo partly drawn)	7%	x	x	x	x	2%
COC(=O)c1ccccc1N	9%	x	x	x	x	-8%
C[C@H]1O[C@@H](OC2CC[C@]3(C=O)[C@H]4CC[C@]5(C)[C@@H](C6=CC(=O)OC6)CC[C@]5(O)[C@@H]4CC[C@]3(O)C2)CC2OC(C)(C)OC21 (stereo partly drawn)	16µM*	x	2µM*	u	-57%	-1%
COc1ccc(OC)c(N2C(=O)NC(=O)/C(=C\c3ccc([N+](=O)[O-])s3)C2=O)c1	6.3µM*	-26%	u	i	0%	u
